Measurements published in PubChem BioAssay AID651821 (The Scripps Research Institute Molecular Screening Center, 2012).
Out of some 370,000 compounds screened, about 4,700 (1.3%) were called active.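 The calls were made as follows: active = inhibition above the plate cutoff, the mean of all test compounds on that plate plus 3 SD (cut at about 35% in these data); inactive = the rest.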 The entries come from a sample that favours actives as a whole.

Assay: small molecules binding CAG repeat RNA – biochemical, fluorescence, primary screen (AID 651821);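 also: 0% = DMSO alone and 100% = 100 µM mitoxantrone as full dye displacement; higher means more dye released from RNA so lower well fluorescence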
Conditions: r(CAG) RNA repeat, TO-PRO-1 dye displacement fluorescence; at 3 µM; hits give high values

Structure (SMILES)	inhibition
Cc1cc(NS(=O)(=O)c2ccc(NC(=O)CSc3nnc(-c4ccc(C(C)(C)C)cc4)n3Cc3ccco3)cc2)nc(C)n1	37% (active)
CCN(CC(=O)Nc1ccccc1C(F)(F)F)C(=O)C1CCN(C(=O)Nc2ccccc2)CC1	-1.69% (inactive)
CCOC(CNC(=O)C1CCN(S(=O)(=O)c2ccc3nc4c(c(C(=O)O)c3c2)CC(C)CC4)CC1)OCC (stereo not drawn)	25.9% (inactive)
CCCOc1ccc(Oc2c(Cl)cnn(Cc3cccc4ccccc34)c2=O)cc1	6.74% (inactive)
C=CS(=O)(=O)N(Cc1nnn(Cc2ccccc2)c1Br)[C@H](C(=O)OC)C(C)C	-1.47% (inactive)
COc1ccc(Cn2cc(CN3[C@@H](CC(C)C)COc4cc(Br)ccc4S3(=O)=O)nn2)cc1	2.72% (inactive)
COCc1cc(C(C)=O)ccc1OC	3.9% (inactive)
COc1ccc(C(C)(NC(C)=O)c2nc(-c3ccc(S(C)(=O)=O)cc3)cs2)cc1 (stereo not drawn)	-0.32% (inactive)
COC(=O)c1c(NC(=O)CN2C(=O)NC(CCc3ccccc3)C2=O)sc2c1CCCCC2 (stereo not drawn)	10% (inactive)
CC(=O)C1=C(C)N(Cc2ccc(Cl)cc2)C(=S)NC1c1ccc(F)cc1 (stereo not drawn)	5.48% (inactive)
COc1cc(C(=O)Nn2c(CC(C)C)nc3ccccc3c2=O)cc(OC)c1OC	-4.74% (inactive)
Cc1ccc(C(C)C)c(OCCSc2nc3ccccc3n2CC(=O)O)c1	40.7% (active)
Cc1ccc(C(=O)O)c(NC=O)c1OCc1ccccc1	0.76% (inactive)
O=C(CCl)NC1CCCCN(Cc2cccc(C(F)(F)F)c2)C1=O (stereo not drawn)	1.48% (inactive)
O=C(O)Cn1cnc2c(NCc3ccccc3)ncnc21	2.28% (inactive)
COc1ccc(CNC(=O)COC(=O)C(CCSC)N2C(=O)c3ccccc3C2=O)cc1 (stereo not drawn)	3.76% (inactive)
CC(C)(C)n1nc(C2CC2)c(Br)c1NC(=O)c1ccccc1F	2.68% (inactive)
CCOC(=O)C1(Cc2ccccc2)CCN(Cc2cn(C(C)=O)c3ccccc23)CC1	-1.49% (inactive)
CC(=O)Nc1ccc(S(=O)(=O)Nc2ccc(-c3ccc4nnc(C)n4n3)cc2)cc1	6.21% (inactive)
CCOc1ccc2ccccc2c1/C=N/NC(=O)c1c(C)cc(C)[nH]c1=O	0.65% (inactive)
Cc1ccc(CSCC(N)C(=O)O)cc1 (stereo not drawn)	5.4% (inactive)
O=C(C(=O)N1CCC(c2ccccc2)CC1)c1ccccc1	1.3% (inactive)

Structure (SMILES)	inhibition
Cc1cc(C)cc(NC(=O)N2CCC(N(C)CCC(C)C)CC2)c1	3.3% (inactive)
Cc1ccccc1C(=O)N1CCC(C(=O)Oc2ccc(C#N)cc2)CC1	-7.52% (inactive)
Cc1c(CCC(=O)N[C@@H](CC(C)C)C(=O)O)c(=O)oc2c(C)c3oc4c(c3cc12)CCCC4	38.4% (active)
COc1ccc(Br)c2c1C(=O)CC2	-1.62% (inactive)
Cc1cccc(NC(=O)C[C@H]2CC[C@H]3[C@@H](COc4ccc(NC(=O)Nc5ccccc5)cc4C(=O)N3C)O2)c1	10.2% (inactive)
COc1cc(C2CC(=O)N3CN(Cc4ccccc4)CSC3=C2C#N)ccc1OCc1ccccc1 (stereo not drawn)	51.3% (active)
CCOc1c(Br)cc(/C=C2\C(=O)N(CCC#N)N=C2C)cc1OC	16.2% (inactive)
COc1ccc2c(c1)CN1CN(CCc3ccccc3)S(=O)(=O)CC21 (stereo not drawn)	3.05% (inactive)
CC(CCN1CCC(C(O)(c2ccccc2)c2ccccc2)CC1)Oc1ccc(Cl)cc1 (stereo not drawn)	1.34% (inactive)
CCn1cc(/C=C(\NC(=O)c2ccc(C)cc2)C(=O)NCCN2CCOCC2)c2ccccc21	-0.63% (inactive)
COc1ccc(-c2cc(-c3nnc(SCC(=O)Nc4cccc5ccccc45)n3N)[nH]n2)cc1	10.7% (inactive)
CCOC(=O)c1ccc(N/C(=N/S(=O)(=O)c2ccccc2)c2ccccc2)cc1	0.82% (inactive)
C[C@@H](CN1C2=NC[C@@H](Cc3ccccc3)N2C[C@H]1Cc1ccc(O)cc1)NC(=O)CCC1CCCCC1	10.8% (inactive)
CCN=C1SC(CC(=O)Nc2ccc(C)cc2)C(=O)N1CC (stereo not drawn)	-2.97% (inactive)
Cc1nnc(SC(C(=O)c2ccccc2)c2ccccc2)[nH]c1=O (stereo not drawn)	4.12% (inactive)
Cn1c2ccccc2c2cc(/C=C(\NC(=O)c3ccccc3)C(=O)NCC(=O)O)ccc21	35.8% (active)
Cc1ccc(Cn2c(SCC(=O)N/N=C/c3ccccc3OCC(=O)O)nc3ccccc32)cc1	50% (active)
COc1ccccc1C(=O)NC(CCSC)C(=O)NNC(=O)c1ccccc1C (stereo not drawn)	-5.48% (inactive)
O=C(O)c1ccc(/C=C2\SC(=S)N(NC(=O)c3ccc(Br)cc3)C2=O)cc1	34.9% (active)
CCc1nnc(NC(=O)C2CCCN2S(=O)(=O)c2ccccc2)s1 (stereo not drawn)	-1.9% (inactive)
O=C(COC(=O)c1ccc(NS(=O)(=O)c2cccs2)cc1O)Nc1ccc(F)cc1	43.1% (active)
Cc1ccc2cc(/C=N/Nc3ccc(C(=O)O)cc3)c(Cl)nc2c1	41.6% (active)

Structure (SMILES)	inhibition
Cc1ccc(C(=O)N(Cc2ccccn2)CC2CCCO2)cc1 (stereo not drawn)	-0.73% (inactive)
Cc1ccccc1OS(=O)(=O)c1cccc([N+](=O)[O-])c1	0.69% (inactive)
O=C(Nc1ccc(S(=O)(=O)Nc2nccs2)cc1)c1cc(-c2ccncc2)nc2ccccc12	47.9% (active)
O=C(CSc1nnc(-c2ccccn2)n1-c1ccccc1)Nc1ccc2c(c1)OCO2	1.36% (inactive)
Brc1ccc(COCCc2cn(Cc3ccccc3)c3ccccc23)cc1	3.73% (inactive)
NS(=O)(=O)c1ccc(NC(=O)COC(=O)C2(c3ccc(F)cc3)CCCC2)cc1	18.1% (inactive)
CCOc1ccc(N/C(N)=N/c2nc(C)c(C)c(=O)[nH]2)cc1	1.99% (inactive)
COc1ccc(-c2nc3ccc(Br)cn3c2Cc2ccc(C)cc2)cc1OC	40.1% (active)
COc1ccnc(C(=O)N2CCC(Oc3cccnc3)CC2)c1	2.96% (inactive)
COc1ccc(CN(CCN2CCOCC2)C(=O)c2ccc(C)cc2)cc1OC	1.93% (inactive)
COC(=O)c1ccc(NC(=O)c2ccccc2NS(=O)(=O)c2ccccc2)cc1	74.1% (active)
CC(C)(C)OC(=O)NCc1cc(F)ccc1/C=C/S(=O)(=O)NCCc1ccccc1	-0.33% (inactive)
Cn1c(=O)c2ccccc2n(CC(=O)Nc2ccc3c(c2)OCCO3)c1=O	-1.32% (inactive)
CC(=O)N1CCCN(C2=Nc3ccccc3Sc3ccccc32)CC1	-1.49% (inactive)
COc1ccc(CNC(=O)CN(Cc2ccccc2Cl)C(=O)c2csnn2)cc1	3.39% (inactive)
COC(=O)c1cccc(NC(=O)CSc2nc(C)cc(=O)[nH]2)c1	6.31% (inactive)
CCN(CC)S(=O)(=O)c1ccc(Cl)c(C(=O)NC(C)C(c2cccs2)N2CCCC2)c1 (stereo not drawn)	-3.47% (inactive)
CC(C)N1CCCCC(NC(=O)c2ccc3ccccc3c2)C1=O (stereo not drawn)	2.21% (inactive)
COc1ccc(CNS(=O)(=O)c2cc(Br)ccc2Br)cc1	2.67% (inactive)
Cc1ccccc1S(=O)(=O)N1[C@@H](c2cccc(Cl)c2)C(C(=O)OC(C)(C)C)=CC[C@H]1c1ccc(Cl)cc1	3.52% (inactive)
CC1=CC=CC2=N/C(=N\S(=O)(=O)c3ccc(F)cc3F)c3ccccc3CN12	-1.16% (inactive)
CCN1C(=O)[C@@H]2[C@@H]3CN(S(=O)(=O)c4ccccc4C)[C@@H](c4ccc(Cl)cc4)[C@@H]3C(=O)C[C@@H]2C1=O	8.04% (inactive)

Structure (SMILES)	inhibition
COc1cc(OC)c(C(=O)NNC(=O)c2ccc(NS(=O)(=O)c3cccs3)cc2)cc1OC	8.73% (inactive)
CCOc1ccccc1-n1c(SCC(=O)N2CCCC2)nnc1-c1ccoc1C	-6.11% (inactive)
Cc1cc(C)c2nc(-c3ccco3)cc(C(=O)O)c2c1	67.3% (active)
CC1(C(=O)NS(=O)(=O)c2ccc(Cl)cc2)CCN1C(=O)CC1CCCC1 (stereo not drawn)	9.21% (inactive)
O=C(Nc1nnc(-c2ccccc2)o1)c1cccc(S(=O)(=O)N2CCOCC2)c1	8.5% (inactive)
CCCNC(=O)Nc1ccc2c(c1)C(=O)N(C)[C@H]1CC[C@H](CC(=O)NCC3CCCCC3)O[C@@H]1CO2	2.13% (inactive)
CC(Oc1ccc2c(-c3ccccc3)cc(=O)oc2c1)C(=O)NC(Cc1c[nH]c2ccccc12)C(=O)O (stereo not drawn)	42.8% (active)
CCc1ccc(N2CC(C(=O)Nc3ccc(S(=O)(=O)Nc4nccs4)cc3)CC2=O)cc1 (stereo not drawn)	50.1% (active)
Cc1nc(C)c(-c2nnc(-c3cccc(S(=O)(=O)N(C)C)c3)o2)cc1C(=O)NN	10.6% (inactive)
O=C(C(=O)N1CCC(CNS(=O)(=O)Cc2ccccc2)CC1)c1cc2ccccc2o1	3.81% (inactive)
NS(=O)(=O)c1ccc(N=Nc2c(O)[nH]c3ccc(Br)cc23)cc1	51.6% (active)
Cc1ccc(SC(C)C(=O)NCc2ccc(F)cc2)cc1 (stereo not drawn)	-0.76% (inactive)
COc1ccc(CNS(=O)(=O)c2cc(-c3cc(C)no3)ccc2C(C)C)cc1	1.21% (inactive)
CCOc1ccc(CC(=O)Nc2ccc(S(=O)(=O)Nc3cc(C)on3)cc2)cc1OCC	22.4% (inactive)
COC(=O)C1CN(Cc2cn(Cc3ccc(F)cc3)nn2)CCS(=O)(=O)N1Cc1ccc(Cl)cc1 (stereo not drawn)	-1.1% (inactive)
Cc1ccc(C(=O)Nc2ccccc2-c2ccccc2)cc1S(=O)(=O)Nc1ccccc1	17.1% (inactive)
CCc1nnc(NC(=O)[C@@H](NC(=O)c2cccc(C)c2)C(C)C)s1	2.27% (inactive)
Cc1ccc(-c2nn(-c3ccccc3)cc2/C=C2\SC(=S)N(CCCCCC(=O)O)C2=O)o1	48.8% (active)
O=C(C(=O)N1CCC(CNC(=O)c2cccnc2Cl)CC1)c1cccs1	2.4% (inactive)
CCC(CC)C(=O)Nc1ccc(S(=O)(=O)Nc2nccs2)cc1	3.15% (inactive)
O=C(C1=C(O)C(=O)N(c2ncccn2)C1c1cccs1)c1ccco1 (stereo not drawn)	-0.3% (inactive)
Cc1ccc([C@@H]2CC=C(C(=O)O)[C@H](c3cccc(Cl)c3)N2S(=O)(=O)c2ccc(C)cc2)cc1	77.2% (active)
